Records with an inconclusive call do not appear. Activity calls are given as the source filed them. Unless noted, the call rests on the fitted dose curve; in most records, active means well fitted curve in the direction sought with a large enough effect in the repeat runs; inconclusive means weak or mixed curves; inactive means no such curve, though single readings can be large; an effect the other way counts as inactive or inconclusive.

The nature of assay [1]: qHTS assay to identify aromatase inhibitors - cell viability counter screen (AID 743084).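 Further: cells stimulated with testosterone during compound exposure; nearly all actives have a fitted effect of over 55% in size.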 Further: potency means the concentration at half of the fitted maximal effect.
The nature of assay [2]: qHTS assay to identify small molecule that activate the aryl hydrocarbon receptor (AhR) signaling pathway - cell viability counter screen (AID 743086). Further: series mostly up to about 70 µM; nearly all actives have a fitted effect of over 45% in size. Put shortly: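 Cytotoxicity counter screen: CellTiter-Fluor signal (30 min, 37 C) in 4000 HepG2 cells/well carrying the DRE-luciferase reporter, following 24 h compound exposure at 37 C.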
A general note: In qHTS, concentration-response curves come from the screen itself.

In assay [3] the target is Peroxisome proliferator-activated receptor gamma (Homo sapiens) (UniProt P37231). The assay is described as follows: qHTS assay to identify small molecule antagonists of the peroxisome proliferator-activated receptor gamma (PPARg) signaling pathway (AID 743191; calls by dose curve; further: series mostly up to about 63 µM; nearly all actives have a fitted effect of over 30% in size). The gist of the method: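 Beta-lactamase reporter under UAS control in HEK293H PPARg-bla cells; compound treatment 17 h at 37C. Read-out: fluorescence intensity after 1 h room-temperature incubation with LiveBLAzer B/G FRET substrate.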
Chain of Peroxisome proliferator-activated receptor gamma (Homo sapiens) (P37231 whole entry, looked up): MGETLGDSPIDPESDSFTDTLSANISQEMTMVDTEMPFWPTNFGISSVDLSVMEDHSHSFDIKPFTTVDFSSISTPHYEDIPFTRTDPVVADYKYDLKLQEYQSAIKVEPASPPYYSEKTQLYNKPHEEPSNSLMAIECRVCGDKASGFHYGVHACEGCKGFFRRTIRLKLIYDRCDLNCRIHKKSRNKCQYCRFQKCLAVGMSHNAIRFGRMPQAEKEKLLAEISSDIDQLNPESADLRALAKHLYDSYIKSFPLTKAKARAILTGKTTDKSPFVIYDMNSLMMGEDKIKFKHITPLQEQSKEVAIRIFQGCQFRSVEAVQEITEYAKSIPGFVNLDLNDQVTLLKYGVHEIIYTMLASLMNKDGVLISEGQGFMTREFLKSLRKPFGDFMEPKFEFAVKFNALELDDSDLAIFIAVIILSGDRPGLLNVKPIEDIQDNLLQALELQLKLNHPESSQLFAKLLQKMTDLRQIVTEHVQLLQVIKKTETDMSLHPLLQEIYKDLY

A short description of assay [4]: qHTS assay to identify small molecule antagonists of the peroxisome proliferator-activated receptor gamma (PPARg) signaling pathway - cell viability counter screen (AID 743194). Further: nearly all actives have a fitted effect of over 55% in size. Conditions: Potency: co-treated with 50 nM rosiglitazone. The gist of the method: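 Viability was measured as CellTiter-Glo luminescence in GeneBLAzer PPARg UAS-bla HEK293H cells. These cells had been exposed 17 h at 37 C to compounds together with rosiglitazone at 50 nM final, with the beta-lactamase readout taken in the same wells.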

Assay [5] is described as follows: qHTS assay for small molecule agonists of the antioxidant response element (ARE) signaling pathway (AID 743202; active means well fitted activation curve with a large enough effect in the signal ratio in the repeat runs, not every such curve was filed as active; the % refers to the signal ratio). The gist of the method:
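After 16 hours of compound treatment at 37 C, HepG2 cells with a stably integrated ARE-driven beta-lactamase reporter were loaded 2 hours at room temperature with LiveBLAzer B/G FRET substrate and fluorescence intensity measured.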

A short description of assay [6]: qHTS assay for small molecule agonists of the antioxidant response element (ARE) signaling pathway - cell viability counter screen (AID 743203; calls by dose curve; further: nearly all actives have a fitted effect of over 55% in size). The gist of the method:
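Cytotoxicity was tested in parallel with the ARE reporter screen. ARE-bla HepG2 cells were exposed to compounds for 16 hrs, and viability was taken from CellTiter-Glo luminescence.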

Assay [7] is described as follows: qHTS assay for small molecule activators of the heat shock response signaling pathway - cell viability counter screen (AID 743209). Further: nearly all actives have a fitted effect of over 50% in size. Put shortly: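 Cytotoxicity counter screen run in parallel with the HSE beta-lactamase reporter, using the same wells. HeLa HSE-bla cells received compound for 5 h at 37 C; ATP-based CellTiter-Glo luminescence was measured after 30 min at room temperature.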

Assay [8] in a line: qHTS assay for small molecule activators of the heat shock response signaling pathway (AID 743210; active means well fitted activation curve with a large enough effect in the signal ratio in the repeat runs, with a control signal flat, not every such curve was filed as active; the % refers to the signal ratio; further: series mostly up to about 63 µM). The gist of the method: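 Compound exposure lasted 5 h at 37 C in HeLa cells carrying a heat-shock-element-driven beta-lactamase reporter. Read-out: fluorescence intensity after 2.5 h room-temperature loading with LiveBLAzer B/G FRET substrate.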
Assay [9] can be described thus: qHTS assay to identify small molecule agonists of the peroxisome proliferator-activated receptor delta (PPARd) signaling pathway - cell viability counter screen (AID 743211). Further: nearly all actives have a fitted effect of over 55% in size. The gist of the method: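 Counter screen for cytotoxicity run in parallel with the PPARd reporter screen. Beta-lactamase reporter HEK293H cells exposed to compounds 17 h; ATP-based CellTiter-Glo luminescence quantified viability.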

For assay [10], the target named is Peroxisome proliferator-activated receptor delta (Homo sapiens) (UniProt Q03181). The assay is described as follows: qHTS assay to identify small molecule agonists of the peroxisome proliferator-activated receptor delta (PPARd) signaling pathway (AID 743212; calls by dose curve). Put shortly: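 Beta-lactamase reporter readout: a ratiometric FRET signal from the LiveBLAzer substrate after 2 h at room temperature. Compound exposure at 37 °C in PPARδ-bla HEK293H cells driven by an upstream activator sequence.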
Chain of Peroxisome proliferator-activated receptor delta (Homo sapiens) (Q03181 whole entry, looked up): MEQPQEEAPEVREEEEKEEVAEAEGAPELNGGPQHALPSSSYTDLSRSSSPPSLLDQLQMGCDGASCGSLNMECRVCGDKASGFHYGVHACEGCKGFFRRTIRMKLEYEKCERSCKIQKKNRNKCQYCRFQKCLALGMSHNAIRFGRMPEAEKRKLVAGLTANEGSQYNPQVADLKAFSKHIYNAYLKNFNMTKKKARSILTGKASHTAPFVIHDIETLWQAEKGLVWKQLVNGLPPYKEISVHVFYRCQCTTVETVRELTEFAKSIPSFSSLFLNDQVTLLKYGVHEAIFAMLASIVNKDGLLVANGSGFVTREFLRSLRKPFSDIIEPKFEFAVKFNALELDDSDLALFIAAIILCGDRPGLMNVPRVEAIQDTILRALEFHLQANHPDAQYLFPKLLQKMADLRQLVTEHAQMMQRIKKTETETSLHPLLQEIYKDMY

Assay [11] is described as follows: qHTS assay to identify small molecule antagonists of the peroxisome proliferator-activated receptor delta (PPARd) signaling pathway - cell viability counter screen (AID 743213). Further: nearly all actives have a fitted effect of over 50% in size. Put shortly: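 CellTiter-Glo was added to PPARd-bla HEK293H wells following 17 h compound treatment in the presence of 300 nM L165041. Luminescence was recorded after 30 min at room temperature.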

The target in assay [12] is Peroxisome proliferator-activated receptor delta (Homo sapiens) (UniProt Q03181). As to the kind of experiment: qHTS assay to identify small molecule antagonists of the peroxisome proliferator-activated receptor delta (PPARd) signaling pathway (AID 743215; active means well fitted inhibition curve with a large enough effect in the signal ratio in the repeat runs, not every such curve was filed as active; the % refers to the signal ratio;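 further: cells stimulated with agonist L165041 at 300 nM final during compound exposure; series mostly up to about 62 µM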). The gist of the method: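 Cells: HEK293H with a UAS-driven beta-lactamase reporter responsive to PPARd. Compounds were co-added with L165041 (300 nM, final) and incubated 17 h at 37 C before a 2 h room-temperature FRET substrate step and fluorescence reading.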

A short description of assay [13]: qHTS assay to identify small molecule agonists of the farnesoid-X-receptor (FXR) signaling pathway - cell viability counter screen (AID 743218). Further: nearly all actives have a fitted effect of over 45% in size. Put shortly:
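Cells were seeded, left 5 h at 37 C and 5% CO2, then dosed with compound in DMSO for 16 h. After the beta-lactamase FRET read, CellTiter-Glo was added and luminescence measured 30 min later.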

The nature of assay [14]: qHTS assay to identify small molecule antagonists of the farnesoid-X-receptor (FXR) signaling pathway - cell viability counter screen (AID 743221; active means well fitted cell-killing curve with a large enough effect in the repeat runs, not every such curve was filed as active; further: nearly all actives have a fitted effect of over 50% in size). Put shortly:
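Multiplexed counter screen: viability of FXR-bla HEK 293T cells under agonist stimulation by chenodeoxycholic acid (50 uM, final) and test compound for 16 h at 37 C, measured by CellTiter-Glo luminescence in the reporter wells.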

For assay [15], the target named is Vitamin D3 receptor (Homo sapiens) (UniProt P11473). As to the kind of experiment: qHTS assay to identify small molecule agonists of the vitamin D receptor (VDR) signaling pathway (AID 743222; calls by dose curve). Put shortly:
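Cells carrying a VDR-driven beta-lactamase reporter are seeded at 2,000 per well and rested 4 h. Compounds in DMSO are added for 16 h at 37C, and FRET substrate fluorescence is measured after 2 h at room temperature.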

In assay [16] the target is Peroxisome proliferator-activated receptor gamma (Homo sapiens) (UniProt P37231). The assay is described as follows: qHTS assay to identify small molecule agonists of the peroxisome proliferator-activated receptor gamma (PPARg) signaling pathway (AID 743094; active means well fitted activation curve with a large enough effect in the signal ratio in the repeat runs, not every such curve was filed as active; the % refers to the signal ratio). Put shortly: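 Cells from the PPARg UAS-bla HEK293H line are plated and incubated 5 h at 37C. Compounds in DMSO are pinned in and left 17 h at 37C. LiveBLAzer B/G substrate is then added for 1 h at room temperature before fluorescence is measured.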

Assay [17] addresses Vitamin D3 receptor (Homo sapiens) (UniProt P11473). The assay is described as follows: qHTS assay to identify small molecule antagonists of the vitamin D receptor (VDR) signaling pathway (AID 743223; active means well fitted inhibition curve with a large enough effect in the signal ratio in the repeat runs, not every such curve was filed as active; the % refers to the signal ratio). Put shortly: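 Cells carrying a VDR-driven beta-lactamase reporter (VDR-bla) were co-treated with compound and 3 nM final 1alpha,25-dihydroxyvitamin D3 for 16 h at 37C; reporter activity was measured as FRET substrate fluorescence after 2 h at room temperature.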

Assay [18] deals with Bile acid receptor (Homo sapiens) (UniProt Q96RI1). The assay is described as follows: qHTS assay to identify small molecule antagonists of the farnesoid-X-receptor (FXR) signaling pathway (AID 743217; active means well fitted inhibition curve with a large enough effect in the signal ratio in the repeat runs, not every such curve was filed as active; the % refers to the signal ratio). Put shortly:
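Cells carrying a UAS-driven beta-lactamase reporter (GeneBLAzer FXR-UAS-bla HEK 293T) were plated and rested 5 h at 37 °C. Compounds in DMSO were added alongside chenodeoxycholic acid agonist at 50 uM final and left 16 h at 37 °C before FRET substrate readout.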

Assay [19] has the same target. The assay is described as follows: qHTS assay to identify small molecule agonists of the farnesoid-X-receptor (FXR) signaling pathway (AID 743220; active means well fitted activation curve with a large enough effect in the signal ratio in the repeat runs, not every such curve was filed as active; the % refers to the signal ratio). The gist of the method:
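FXR-UAS-bla HEK 293T cells carrying a UAS-driven beta-lactamase reporter were plated for 5 h at 37C/5% CO2, then exposed to DMSO-dissolved Tox21 10K compounds for 16 h at 37C. A LiveBLAzer B/G FRET substrate was loaded for 2 h at room temperature before fluorescence reading.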

Chain of Bile acid receptor (Homo sapiens) (Q96RI1 whole entry, looked up): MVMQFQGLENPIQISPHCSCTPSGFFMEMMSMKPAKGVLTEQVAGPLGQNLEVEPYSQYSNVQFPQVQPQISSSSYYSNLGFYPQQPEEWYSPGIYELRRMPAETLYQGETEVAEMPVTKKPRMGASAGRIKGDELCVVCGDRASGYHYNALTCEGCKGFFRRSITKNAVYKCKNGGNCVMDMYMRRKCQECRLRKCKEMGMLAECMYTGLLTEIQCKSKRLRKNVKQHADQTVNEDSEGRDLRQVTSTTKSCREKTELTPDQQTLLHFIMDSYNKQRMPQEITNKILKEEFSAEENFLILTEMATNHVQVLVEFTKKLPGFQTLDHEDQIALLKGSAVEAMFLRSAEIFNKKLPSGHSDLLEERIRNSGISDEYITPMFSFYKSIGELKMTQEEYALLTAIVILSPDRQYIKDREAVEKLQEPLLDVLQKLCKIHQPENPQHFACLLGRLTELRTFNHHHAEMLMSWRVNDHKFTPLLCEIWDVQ
Chain of Vitamin D3 receptor (Homo sapiens) (P11473 whole entry, looked up): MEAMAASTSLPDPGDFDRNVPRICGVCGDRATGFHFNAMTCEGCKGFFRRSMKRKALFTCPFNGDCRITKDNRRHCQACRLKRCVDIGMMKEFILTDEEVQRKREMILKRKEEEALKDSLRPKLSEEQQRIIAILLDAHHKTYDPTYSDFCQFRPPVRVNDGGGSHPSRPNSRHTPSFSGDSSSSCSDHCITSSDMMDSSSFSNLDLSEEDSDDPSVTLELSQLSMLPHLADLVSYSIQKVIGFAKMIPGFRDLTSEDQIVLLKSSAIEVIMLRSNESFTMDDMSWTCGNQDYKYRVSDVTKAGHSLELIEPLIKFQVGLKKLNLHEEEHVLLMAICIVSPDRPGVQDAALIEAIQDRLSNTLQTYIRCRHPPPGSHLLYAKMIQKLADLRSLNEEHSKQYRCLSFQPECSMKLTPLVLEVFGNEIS

Turning to `CCCCc1c(C)nc(NCC)[nH]c1=O`, the Potency result in [1], in [3], in assay [4], in assay [5], in assay [6] and in [7] was “inactive” in each case. Also, the Potency result in [9] and in assay [13] was “inactive” in each case. In addition, the compound was called inactive in assay [2], in assay [8], in [10], in [11], in assay [12] and in assay [14]. In addition, in assay [15], the call was inactive.
`CC(CCc1ccccc1)NC(C)C(O)c1ccc(O)cc1` (configuration not stated): the Potency entry in assay [1], in assay [4], in assay [6], in assay [7], in assay [9] and in assay [13] was “inactive” throughout. Further, the call in assay [2], in assay [16], in assay [8], in [10], in [11] and in [14] was inactive. Further, the outcome in [15] was inactive.
Consider `Nc1cc(Cl)ccc1O`, for which the Potency result in [1], in assay [6], in [7], in assay [9] and in [13] was “inactive” in each case. Also, the outcome in assay [2], in assay [8], in [10], in assay [12], in assay [14] and in assay [17] was inactive.
Take `CC(C)CP(=S)(S)CC(C)C`: the Potency entry in assay [1], in [4], in assay [6], in [7], in assay [9] and in [18] was “inactive” throughout. Moreover, the compound was called inactive in assay [2], in assay [8] and in [14].
Take `C[C@H]1CCC[C@H](O)CCCCCc2cc(O)cc(O)c2C(=O)O1`: the Potency in assay [1] is 43.6 µM (active). Besides, the result in assay [2], in assay [10], in assay [11], in assay [12] and in [14] was inactive. The Potency entry in assay [7], in [9] and in assay [13] was “inactive” each time.
With `CCC1(c2ccccc2)C(=O)N=C(O)NC1=O` (configuration not stated), the Potency entry in assay [1], in [3], in assay [4], in [5], in assay [6] and in assay [7] was “inactive” throughout. The Potency result in assay [9] and in assay [13] was “inactive” each time. Moreover, the compound was classed as inactive in assay [2], in [8], in [11], in assay [12], in assay [14] and in assay [15]. Moreover, in [17], the call was inactive.
As to `CCOc1nc(C(Cl)(Cl)Cl)ns1`, the Potency entry in assay [1], in assay [4], in assay [5], in [6], in [7] and in [9] was “inactive” throughout. Further, in [13], the Potency entry was “inactive”. In addition, the call in assay [2], in assay [8], in assay [10], in assay [11], in [12] and in assay [14] was inactive. Besides, the outcome in assay [15] and in assay [17] was inactive.
Turning to `CC(=O)CC(c1ccc(Cl)cc1)c1c(O)c2ccccc2oc1=O` (configuration not stated), the Potency result in assay [1], in assay [3], in assay [4], in assay [6], in [7] and in assay [9] was “inactive” in each case. The Potency entry in [13] was “inactive”. The outcome in assay [2], in [8], in [11], in assay [12], in assay [14] and in assay [15] was inactive.
As for `C=C(C)[C@@H]1CC=C(C=O)CC1`, the Potency entry in assay [1], in assay [4], in assay [6], in [7], in assay [9] and in [18] was “inactive” each time. Besides, the call in assay [2], in assay [8], in assay [11], in [19], in assay [14] and in assay [15] was inactive.

Source of the values: PubChem BioAssay (Tox21).
